# Values joined by “and” are separate entries in the source; they are usually repeats but may differ in a detail not shown here. Equal entries are not always repeated. The source holds several records for some structures; these can differ, active in one and inactive in another. Active and inactive are the calls of the source. The calls were made as follows: active = hit-call score of the fitted dose curve at least 0.9, where 1 is the maximum; inactive = score below 0.9.
# Read-out: Human Leukocyte Antigen - DR isotype (HLADR), HLA-DRA (gene 3122)
# Assay: BSK_3C_HLADR: BioMAP Diversity Plus: 3C Assay for Human Leukocyte Antigen - DR isotype (HLADR) Biomarker Activity (AID 2283019)
# Details: primary human endothelial cells (HUVEC); actives raise or lower the signal
# Experimental: BSK_3C is a cell-based, multiplexed-readout assay that uses umbilical vein endothelium, a human vascular primary cell, with measurements taken at 24 hours after chemical dosing in a 96-well plate.BSK_3C_HLADR is an assay component measured in the BSK_3C assay. It measures HLA-DR antibody related to regulation of gene expression using ELISA technology.Data from the assay component BSK_3C_HLADR was analyzed into 1 assay endpoint. This assay endpoint, BSK_3C_HLADR, was analyzed with bidirectional fitting relative to DMSO as the negative control and baseline of activity. Using a type of binding reporter, gain or loss-of-signal activity can be used to understand changes in the signaling as they relate to the gene HLA-DRA. Furthermore, this assay endpoint can be referred to as a primary readout, because this assay has produced multiple assay endpoints where this one serves a signaling function. To generalize the intended target to other relatable targets, this assay endpoint is annotated to the cell adhesion molecules intended target family, where the subfamily is MHC Class II.
# The levels of cell surface (or secreted, indicated by the prefix "s") biomarker endpoints were measured by ELISA. Overt cytotoxicity to cells in confluent adherent cultures (all systems other than the BT system) was assessed by measuring total protein levels using sulforhodamine B (SRB) staining in parallel cultures at the time of biomarker measurements, indicated as SRB endpoints. For proliferation assays for adherent cell types, individual cell types are cultured at sub-confluence and relative cell numbers quantified by SRB staining at time points optimized for each system (48 h: 3C and CASM3C systems; 72 h: BT and HDF3CGF systems; 96 h: SAg system). SRB was performed by staining cells with 0.1% SRB after fixation with 10% TCA and reading wells at 560 nm.Viability and proliferation of PBMC (T cells) was quantified by Alamar Blue reduction for the SAg and BT systems. For PBMC viability (referred to as PBMC Cytotoxicity within the assay endpoint names), cells were plated (75,000/well in a 96-well plate) and then chemical samples added for 1 h before addition of activators, SEB and TSST-1 (20 ng/mL final concentration each). Cells were incubated for 90 h. Then, Alamar Blue (20 uL/well) (Invitrogen, Cat DAL1100) was added for 6 h, and the plates were read with a fluorescence microplate reader at 546/580 nm (excitation/emission). For PBMC proliferation, cells were plated and activated as above but incubated for only 16 h prior to addition of Alamar Blue. Plates were read after 6 h.
SMILES,outcome,AC50
c1ccc2[nH]c(-c3cscn3)nc2c1,inactive,
CCCCOCCOCCOCc1cc2c(cc1CCC)OCO2,inactive,
CCOC(=O)NCCOc1ccc(Oc2ccccc2)cc1,,25.5 µM (active)
Oc1ccc(C(c2ccc(O)cc2)C(Cl)(Cl)Cl)cc1,,33.5 µM (active)
COc1c(Cl)ccc(Cl)c1C(=O)O,inactive,
COCCO,inactive,
COC(=O)CSc1cc(N=c2sc(=O)n3n2CCCC3)c(F)cc1Cl,inactive,
CCCOC(=O)NCCCN(C)C,inactive,
c1ccc(Nc2ccccc2)cc1,,13.5 µM (active)
CCN(Cc1c(F)cccc1Cl)c1c([N+](=O)[O-])cc(C(F)(F)F)cc1[N+](=O)[O-],,5.69 µM (active)
CC1(C)C(C=C(Cl)Cl)C1C(=O)OCc1cccc(Oc2ccccc2)c1 (stereo not given),,5.44 µM (active)
CCC(C)OC(=O)N1CCCCC1CCO (stereo not given),inactive,
O=C(O)c1ccccc1,inactive,
C#CCOC(=O)[C@@H](C)Oc1ccc(Oc2ncc(Cl)cc2F)cc1,inactive,
CCCN(CCC)c1c([N+](=O)[O-])cc(C(F)(F)F)c(N)c1[N+](=O)[O-],,18.4 µM (active)
OB(O)O,inactive,
C[C@]12CC[C@@H]3c4ccc(O)cc4C[C@@H](CCCCCCCCCS(=O)CCCC(F)(F)C(F)(F)F)[C@H]3[C@@H]1CC[C@@H]2O (stereo not given in full),inactive,
CCCN(CCC)C(=O)SCC,inactive,
CSC(=O)c1cccc2nnsc12,inactive,
CCN(CC)C(=O)c1cccc(C)c1,inactive,

SMILES,outcome,AC50
COC(=O)c1ccc(I)cc1S(=O)(=O)NC(=O)Nc1nc(C)nc(OC)n1,inactive,
CC(C)(C)[C@@H](O)[C@@H](Cc1ccc(Cl)cc1)n1cncn1,,7.11 µM (active)
CC(C)(c1ccc(O)cc1)c1ccc(O)cc1,inactive,
N#CSCSc1nc2ccccc2s1,,2.3 µM (active) and 5.63 µM (active)
CN(C)C(=O)Nc1ccc(Cl)c(Cl)c1,inactive,
C=CCOC(Cn1ccnc1)c1ccc(Cl)cc1Cl (stereo not given),,13.6 µM (active)
CCOC(=O)COc1cc(-n2ncc(C(F)(F)F)c(C)c2=O)c(F)cc1Cl,inactive,
CCOC(=O)C(C)Oc1ccc(Oc2cnc3cc(Cl)ccc3n2)cc1 (stereo not given),inactive,
CCCCOC(=O)[C@@H](C)Oc1ccc(Oc2ccc(C(F)(F)F)cn2)cc1,inactive,
O=C(O)C1(C(=O)Nc2ccc(Cl)cc2Cl)CC1,,4.68 µM (active)
CCOC(=O)c1ccc(O)cc1,inactive,
S=C([S-])NCCNC(=S)[S-].[Mn+2],,29.7 µM (active)
COC(=O)c1ccccc1C(=O)O,,9.98 µM (active)
C#C[C@]1(O)CC[C@H]2[C@@H]3CCC4=CC(=O)CC[C@@H]4[C@H]3CC[C@@]21CC,,20 µM (active)
S=C(S)NCCNC(=S)S.[Mn+2].[S-]C([S-])=NCCN=C([S-])[S-].[Zn+2],inactive,13.3 µM (active) [middle of 4 runs]
CCOC(=O)[C@H](C)Oc1ccc(Oc2nc3ccc(Cl)cc3o2)cc1,,7.25 µM (active)
CCC(O)=C1C(=O)CC(C(=O)O)CC1=O (stereo not given),inactive,
Cc1nn(C)c(Oc2ccccc2)c1C=NOCc1ccc(C(=O)OC(C)(C)C)cc1,,3.97 µM (active)
COC(=O)c1cccc(C)c1S(=O)(=O)NC(=O)Nc1nc(OCC(F)(F)F)nc(N(C)C)n1,inactive,
